Data from PubChem BioAssay.
Activity calls are given as the source filed them.

Assays:
[1] = tested on: PRMT1 (protein arginine N-methyltransferase 1); test: small molecules binding arginine methyltransferase PRMT1 – biochemical, small-molecule microarray, 635 nm fluorescence, primary screen (AID 1088); details: higher = more signal;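 further: binding of Prmt1 protein to compounds spotted on small-molecule microarray slides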
[2] = growth effects on S. cerevisiae YJM789 – YJM789 clinical isolate, OD600, 24 h, basal, primary screen (AID 1089); details: higher = more signal, called active from +8 up or from −8 down;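 further: growth of clinical yeast isolate S. cerevisiae YJM 789 seeded 1000 cells per well; test concentration not given here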
[3] = S. pombe growth modifiers, basal conditions – strain 972, OD600, 24 h, no modulator, primary screen (AID 1090);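 further: basal condition with compound alone and no growth modifier present; test concentration not given here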; details: S. pombe 972 growth, higher = more signal, called active from +8 up or from −8 down
[4] = budding yeast growth modifiers under rapamycin – strain BY4716, OD600, 96 h, primary screen (AID 1091); further: test concentration not given here; details: S. cerevisiae BY4716 + rapamycin, higher = more signal, called active from +8 up or from −8 down
[5] = target: Torsin-1A-interacting protein 2 (Homo sapiens) (UniProt Q8NFQ8); test: small molecules binding lysate-expressed LULL1 – cell lysate, human LULL1 lysate, 635/667 nm fluorescence, primary screen (AID 1092); details: small-molecule microarray, hLULL1 lysate binding, 635 nm fluorescence; higher = more signal;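 further: probe is lysate of COS7 cells overexpressing human LULL1; score merges per-feature 667 nm fluorescence with signal-to-noise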
[6] = optical density change of DRC41 E. coli – strain DRC41, OD650, 24 h, E. coli filamentation project, primary screen (AID 1093);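 further: MC1000 strain lacking acrAB efflux and sulA so SOS filamentation is blocked; test concentration not given here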; details: E. coli DRC41 growth, higher = more signal, called active from +8 up or from −8 down
[7] = probe aLefty2 binding to arrayed compounds – biochemical, biotinylated probe, 635/667 nm fluorescence, primary screen (AID 1094); details: small-molecule microarray, higher = more signal;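 further: score merges spot fluorescence near 667 nm with spot signal-to-noise ratio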
[8] = tested on: Noggin (protein binding on small-molecule microarray); test: small molecules binding Noggin protein – biochemical, 635/667 nm fluorescence, primary screen (AID 1095); details: 635 nm fluorescence, higher = more signal;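 further: score merges 667 nm feature fluorescence with signal to noise over triplicate slides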
[9] = target: Neurogenic locus notch homolog protein 3 (Homo sapiens) (UniProt Q9UM47); test: small molecules binding NOTCH3 protein – biochemical, 635/667 nm fluorescence, primary screen (AID 1096); details: small-molecule microarray, 635 nm fluorescence, higher = more signal
[10] = probe aEGFR binding to arrayed compounds – biochemical, biotinylated probe, 635/667 nm fluorescence, primary screen (AID 1097); details: small-molecule microarray, higher = more signal;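 further: probe is a biotinylated anti-EGFR antibody binding compounds printed on slides; score combines fluorescence near 667 nm and signal to noise of each spot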
[11] = tested on: Plasmodium falciparum Sir2 (PF13_0152, Sir2A); test: Plasmodium falciparum Sir2A binding compounds – biochemical, small-molecule microarray, 635 nm fluorescence, primary screen (AID 1098); details: fluorescence 635 nm, higher = more signal;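 further: score merges spot fluorescence intensity with its signal-to-noise ratio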
[12] = probe aDKK1 binding to arrayed compounds – biochemical, biotinylated probe, 635/667 nm fluorescence, primary screen (AID 1099); details: small-molecule microarray, higher = more signal;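 further: score merges 667nm spot fluorescence with signal to noise across triplicate slides; reference of the scale not given here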
[13] = probe aCHRDL2 binding to arrayed compounds – biochemical, biotinylated probe, 635/667 nm fluorescence, primary screen (AID 1100); details: small-molecule microarray, higher = more signal
[14] = change in splice reporter luminescence, either direction, cell-based, HEK293, spliceosome inhibition project, primary screen (AID 1101); details: HEK293 splicing luciferase reporter, 24 h, higher = more signal, called active from +8 up or from −8 down;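 further: HEK293 cells carrying a splicing-competent luciferase reporter gene; test concentration not given here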
[15] = target: Fibroblast growth factor 10 (Homo sapiens) (UniProt O15520); test: compounds binding fibroblast growth factor 10 – biochemical, small-molecule microarray, 635 nm fluorescence, primary screen (AID 1102); details: FGF10 binding, fluorescence 635 nm, higher = more signal
[16] = tested on: glycogen synthase kinase-3 (GSK3A per assay name; protocol says GSK3B); test: compounds binding glycogen synthase kinase-3 – biochemical, small-molecule microarray, 635 nm fluorescence, GSK3A, primary screen (AID 1103); details: fluorescence 635 nm, higher = more signal; further: the record names both GSK3A and GSK3B
[17] = target: Epidermal growth factor receptor (Homo sapiens) (UniProt P00533); test: compounds binding epidermal growth factor receptor – biochemical, small-molecule microarray, 635 nm fluorescence, primary screen (AID 1104); details: EGFR binding, higher = more signal;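 further: score merges 667 nm emission intensity with spot signal to noise over triplicate slides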
[18] = target: Follistatin-related protein 3 (Homo sapiens) (UniProt O95633); test: compounds binding follistatin-related protein 3 – biochemical, small-molecule microarray, 635 nm fluorescence, primary screen (AID 1105); details: FSTL3 binding, higher = more signal;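 further: score merges emission near 667 nm and signal to noise per printed spot across three slides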
[19] = target: Dickkopf-related protein 1 (Homo sapiens) (UniProt O94907); test: small molecules binding DKK1 protein – biochemical, small-molecule microarray, 635 nm fluorescence scan, primary screen (AID 1106); details: higher = more signal;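 further: score merges emission near 667 nm with signal to noise over three replicate slides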
[20] = tested on: Inhibin beta A chain (activin A); test: small molecules binding activin A – biochemical, small-molecule microarray, 635 nm fluorescence scan, primary screen (AID 1107); details: INHBA, higher = more signal;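 further: mouse activin A protein probed at 4.33 µg/mL on printed slides; score merges bound-protein fluorescence near 667 nm with spot signal-to-noise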

Chain of Epidermal growth factor receptor (Homo sapiens) (P00533 whole entry, looked up): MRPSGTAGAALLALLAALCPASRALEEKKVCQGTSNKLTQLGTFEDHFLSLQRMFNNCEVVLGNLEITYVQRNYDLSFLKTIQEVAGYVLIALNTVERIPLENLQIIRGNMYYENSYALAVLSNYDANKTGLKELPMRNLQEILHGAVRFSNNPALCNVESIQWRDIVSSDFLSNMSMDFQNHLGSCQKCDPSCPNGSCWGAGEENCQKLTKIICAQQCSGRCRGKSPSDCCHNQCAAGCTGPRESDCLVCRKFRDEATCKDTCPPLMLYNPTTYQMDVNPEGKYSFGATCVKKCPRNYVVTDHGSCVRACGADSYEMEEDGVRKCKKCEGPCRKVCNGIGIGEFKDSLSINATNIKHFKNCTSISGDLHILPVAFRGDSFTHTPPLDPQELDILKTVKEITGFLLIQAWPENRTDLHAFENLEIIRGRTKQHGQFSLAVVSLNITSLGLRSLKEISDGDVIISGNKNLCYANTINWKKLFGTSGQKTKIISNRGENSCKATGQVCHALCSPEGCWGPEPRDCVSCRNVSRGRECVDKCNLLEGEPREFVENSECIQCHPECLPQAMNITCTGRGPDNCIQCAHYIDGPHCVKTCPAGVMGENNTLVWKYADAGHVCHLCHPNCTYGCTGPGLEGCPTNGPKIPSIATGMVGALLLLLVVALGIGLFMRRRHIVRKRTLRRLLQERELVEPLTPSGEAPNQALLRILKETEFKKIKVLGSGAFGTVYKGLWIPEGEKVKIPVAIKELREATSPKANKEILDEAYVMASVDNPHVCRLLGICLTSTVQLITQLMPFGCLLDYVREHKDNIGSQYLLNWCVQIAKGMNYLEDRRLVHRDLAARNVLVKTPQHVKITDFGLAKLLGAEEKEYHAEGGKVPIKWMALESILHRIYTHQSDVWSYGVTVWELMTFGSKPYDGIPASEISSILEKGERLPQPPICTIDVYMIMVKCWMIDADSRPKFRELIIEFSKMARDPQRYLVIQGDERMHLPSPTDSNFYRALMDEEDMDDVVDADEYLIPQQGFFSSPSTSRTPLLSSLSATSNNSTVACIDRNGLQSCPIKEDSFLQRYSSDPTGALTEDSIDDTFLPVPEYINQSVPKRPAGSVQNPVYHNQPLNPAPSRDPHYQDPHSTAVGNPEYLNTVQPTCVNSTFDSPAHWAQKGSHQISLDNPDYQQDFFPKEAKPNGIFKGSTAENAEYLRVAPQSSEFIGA
Chain of Fibroblast growth factor 10 (Homo sapiens) (O15520 whole entry, looked up): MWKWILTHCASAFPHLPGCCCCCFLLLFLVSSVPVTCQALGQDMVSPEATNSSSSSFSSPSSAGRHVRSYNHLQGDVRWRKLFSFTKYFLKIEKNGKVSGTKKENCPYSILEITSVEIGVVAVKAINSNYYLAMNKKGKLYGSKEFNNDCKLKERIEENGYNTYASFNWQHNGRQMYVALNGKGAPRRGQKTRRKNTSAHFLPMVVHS
Chain of Neurogenic locus notch homolog protein 3 (Homo sapiens) (Q9UM47 whole entry, looked up): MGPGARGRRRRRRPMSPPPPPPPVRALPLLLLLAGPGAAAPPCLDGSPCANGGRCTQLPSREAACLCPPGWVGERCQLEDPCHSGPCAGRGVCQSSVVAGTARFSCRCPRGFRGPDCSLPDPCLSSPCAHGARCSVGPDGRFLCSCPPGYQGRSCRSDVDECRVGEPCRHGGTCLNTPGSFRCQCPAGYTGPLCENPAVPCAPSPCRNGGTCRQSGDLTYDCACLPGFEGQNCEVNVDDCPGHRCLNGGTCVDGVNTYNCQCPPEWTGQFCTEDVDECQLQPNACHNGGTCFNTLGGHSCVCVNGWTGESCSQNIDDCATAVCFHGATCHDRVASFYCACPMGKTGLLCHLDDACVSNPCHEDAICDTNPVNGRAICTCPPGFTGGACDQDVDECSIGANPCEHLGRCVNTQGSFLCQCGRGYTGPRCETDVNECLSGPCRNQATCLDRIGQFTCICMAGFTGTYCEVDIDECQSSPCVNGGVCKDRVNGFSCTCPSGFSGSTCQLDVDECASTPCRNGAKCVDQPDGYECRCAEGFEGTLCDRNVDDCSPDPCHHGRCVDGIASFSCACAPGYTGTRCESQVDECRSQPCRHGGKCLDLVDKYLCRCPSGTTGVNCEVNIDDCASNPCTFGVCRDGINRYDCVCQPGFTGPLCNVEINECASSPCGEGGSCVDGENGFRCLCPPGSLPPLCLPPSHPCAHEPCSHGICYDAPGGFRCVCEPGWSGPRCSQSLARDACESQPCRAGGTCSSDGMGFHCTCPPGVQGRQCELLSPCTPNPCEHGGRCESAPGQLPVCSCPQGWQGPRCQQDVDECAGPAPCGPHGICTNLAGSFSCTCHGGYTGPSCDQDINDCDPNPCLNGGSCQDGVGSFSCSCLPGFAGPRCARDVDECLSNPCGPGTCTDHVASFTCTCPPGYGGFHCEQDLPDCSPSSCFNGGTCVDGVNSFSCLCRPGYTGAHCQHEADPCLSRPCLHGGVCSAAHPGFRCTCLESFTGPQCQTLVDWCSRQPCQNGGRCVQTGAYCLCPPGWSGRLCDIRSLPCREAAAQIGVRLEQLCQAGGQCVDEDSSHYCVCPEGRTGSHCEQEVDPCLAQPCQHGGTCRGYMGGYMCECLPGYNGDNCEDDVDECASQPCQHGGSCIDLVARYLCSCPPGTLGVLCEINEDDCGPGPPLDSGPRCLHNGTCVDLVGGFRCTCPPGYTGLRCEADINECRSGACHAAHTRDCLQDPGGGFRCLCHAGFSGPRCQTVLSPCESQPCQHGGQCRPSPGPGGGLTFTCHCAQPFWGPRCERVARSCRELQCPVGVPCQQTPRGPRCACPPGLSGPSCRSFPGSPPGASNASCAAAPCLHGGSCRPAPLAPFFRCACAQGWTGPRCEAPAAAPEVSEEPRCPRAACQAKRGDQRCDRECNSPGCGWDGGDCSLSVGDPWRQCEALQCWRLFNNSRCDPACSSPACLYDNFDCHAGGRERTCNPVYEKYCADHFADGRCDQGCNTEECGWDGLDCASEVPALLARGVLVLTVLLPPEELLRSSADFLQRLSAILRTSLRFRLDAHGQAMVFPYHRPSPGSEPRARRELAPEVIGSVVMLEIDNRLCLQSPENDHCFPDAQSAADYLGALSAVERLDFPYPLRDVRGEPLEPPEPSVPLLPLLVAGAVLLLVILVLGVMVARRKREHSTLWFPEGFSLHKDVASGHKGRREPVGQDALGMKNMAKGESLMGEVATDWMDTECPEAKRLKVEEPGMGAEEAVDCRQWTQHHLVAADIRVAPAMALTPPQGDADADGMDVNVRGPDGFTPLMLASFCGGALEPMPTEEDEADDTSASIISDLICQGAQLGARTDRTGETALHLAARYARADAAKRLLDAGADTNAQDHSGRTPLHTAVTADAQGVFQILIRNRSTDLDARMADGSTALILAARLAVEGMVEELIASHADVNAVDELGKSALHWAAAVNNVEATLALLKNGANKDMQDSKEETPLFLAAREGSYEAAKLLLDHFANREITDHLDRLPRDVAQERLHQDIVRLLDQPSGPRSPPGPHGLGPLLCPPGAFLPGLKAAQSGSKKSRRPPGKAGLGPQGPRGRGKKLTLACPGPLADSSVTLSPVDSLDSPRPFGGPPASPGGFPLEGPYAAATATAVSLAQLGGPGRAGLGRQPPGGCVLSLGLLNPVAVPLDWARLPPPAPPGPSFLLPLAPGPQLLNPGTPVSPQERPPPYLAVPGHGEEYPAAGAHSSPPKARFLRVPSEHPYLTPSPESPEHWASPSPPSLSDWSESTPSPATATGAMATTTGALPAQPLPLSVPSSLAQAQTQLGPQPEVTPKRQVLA
Chain of Torsin-1A-interacting protein 2 (Homo sapiens) (Q8NFQ8 whole entry, looked up): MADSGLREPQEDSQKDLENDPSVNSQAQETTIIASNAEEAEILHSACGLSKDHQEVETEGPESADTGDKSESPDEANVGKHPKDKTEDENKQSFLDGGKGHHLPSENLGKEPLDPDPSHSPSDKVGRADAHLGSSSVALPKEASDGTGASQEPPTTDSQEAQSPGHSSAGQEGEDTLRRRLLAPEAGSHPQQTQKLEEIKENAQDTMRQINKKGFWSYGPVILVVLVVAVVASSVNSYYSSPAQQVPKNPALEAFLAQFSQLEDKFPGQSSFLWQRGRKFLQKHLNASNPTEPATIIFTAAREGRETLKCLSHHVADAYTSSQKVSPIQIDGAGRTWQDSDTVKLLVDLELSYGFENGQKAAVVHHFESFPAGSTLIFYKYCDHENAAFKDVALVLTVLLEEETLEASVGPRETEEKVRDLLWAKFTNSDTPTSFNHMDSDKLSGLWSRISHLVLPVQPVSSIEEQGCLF
Chain of Dickkopf-related protein 1 (Homo sapiens) (O94907 whole entry, looked up): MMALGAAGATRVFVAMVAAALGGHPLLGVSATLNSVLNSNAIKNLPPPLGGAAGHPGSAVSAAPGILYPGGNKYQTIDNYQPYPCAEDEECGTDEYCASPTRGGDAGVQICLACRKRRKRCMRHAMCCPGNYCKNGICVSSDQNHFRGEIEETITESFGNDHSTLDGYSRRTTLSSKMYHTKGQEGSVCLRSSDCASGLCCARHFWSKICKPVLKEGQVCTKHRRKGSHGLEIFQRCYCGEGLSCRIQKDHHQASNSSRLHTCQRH
Chain of Follistatin-related protein 3 (Homo sapiens) (O95633 whole entry, looked up): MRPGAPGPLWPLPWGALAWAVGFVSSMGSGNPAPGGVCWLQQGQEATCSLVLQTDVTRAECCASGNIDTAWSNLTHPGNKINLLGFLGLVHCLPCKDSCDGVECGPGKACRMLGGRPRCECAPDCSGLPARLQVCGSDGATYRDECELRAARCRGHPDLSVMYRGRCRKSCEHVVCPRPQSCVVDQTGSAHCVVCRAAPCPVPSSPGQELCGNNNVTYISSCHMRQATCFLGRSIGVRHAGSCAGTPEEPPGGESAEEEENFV

Row | Compound | composite z-score [1] | z-score [2] | z-score [3] | z-score [4] | composite z-score [5] | z-score [6] | composite z-score [7] | composite z-score [8] | composite z-score [9] | composite z-score [10] | composite z-score [11] | composite z-score [12] | composite z-score [13] | z-score [14] | composite z-score [15] | composite z-score [16] | composite z-score [17] | composite z-score [18] | composite z-score [19] | composite z-score [20]
1 | COCCOC(=O)N1C(=O)[C@@]2(c3ccccc31)[C@H](C(=O)Nc1nc3ccccc3s1)[C@H]1C(=O)O[C@H](c3ccccc3)[C@H](c3ccccc3)N1[C@@H]2c1ccccc1OCCO | 1.56 | 2.4 (inactive) | 2.78 (inactive) | 5.08 (inactive) | 2.73 | 0.694 (inactive) | 0.248 | 0.579 | 1.1 | -0.0035 | 1.53 | 0.114 | 0.653 | -0.794 (inactive) | 0.906 | 0.783 | 0.209 | 0.678 | 0.0159 | 0.769
2 | C=CC[C@]1(C(N)=O)N=C(c2ccc(OCCCO)cc2)O[C@H]1c1ccccc1N=[N+]=[N-] | 1.37 | 0.344 (inactive) | -1.3 (inactive) | 0.673 (inactive) | 3.33 | 1.94 (inactive) | 0.239 | 0.301 | 0.923 | 0.0049 | 1.56 | 1.28 | 1.26 | -0.401 (inactive) | 1.06 | 0.755 | 0.259 | 1.03 | 0.0701 | 1.48
3 | C=CCN1C(=O)[C@@]2(O[C@@H](CCO)[C@H]([Si](C)(C)c3ccc(OC)cc3)[C@H]2C)c2cc(N3CCCCC3=O)ccc21 | 1.55 | 0.451 (inactive) | 0.215 (inactive) | 1.81 (inactive) | 2.24 | 0.649 (inactive) | -0.157 | 1.19 | 0.868 | -0.0662 | 0.774 | -0.0333 | 0.0918 | -2.02 (inactive) | 0.839 | 0.399 | 0.169 | 0.547 | 0.342 | 0.488
4 | COCCOC(=O)N1C(=O)[C@@]2(c3cc(C#CCNC(N)=O)ccc31)[C@H](C(N)=O)[C@H]1C(=O)O[C@H](c3ccccc3)[C@H](c3ccccc3)N1[C@@H]2c1ccc(O)cc1 | 0.46 | 0.898 (inactive) | -0.173 (inactive) | 0.449 (inactive) | 0.634 | 1.19 (inactive) | 0.0362 | 0.173 | -0.564 | -0.0828 | 0.92 | 0.554 | 0.614 | 0.359 (inactive) | 0.149 | -0.575 | -0.278 | -0.239 | 0.0656 | 0.676
5 | C=C(C(=O)CC[C@@H](OC(=O)c1ccccc1-c1ccccc1C(=O)O)c1cccc(OCCO)c1)C(C)C | 1.46 | 0.433 (inactive) | -0.0072 (inactive) | -0.641 (inactive) | -0.104 | 0.355 (inactive) | -0.118 | 0.782 | 0.164 | -0.182 | 0.679 | -0.318 | -0.393 | 0.436 (inactive) | 1.56 | 0.133 | -0.143 | 0.441 | 0.907 | 1.06
6 | O=C(N1CCOCC1)[C@]1(CCS(=O)(=O)c2ccccc2)N=C(c2ccc(OCCCO)cc2)O[C@@H]1c1ccccc1 | 1.45 | 0.825 (inactive) | 0.778 (inactive) | 2.98 (inactive) | 3.26 | 1.14 (inactive) | 0.227 | 0.0673 | 1.08 | 0.0727 | 1.5 | 1.18 | 1.37 | -1.04 (inactive) | 0.59 | 0.7 | -0.113 | 0.488 | -0.753 | 0.599
7 | C[C@H]1C2[C@H](Cc3ccccc3)NC(=O)[C@]23C(=O)N[C@@H](Cc2ccccc2)C(=O)N2CCC[C@H]2C(=O)NC/C=C/CC/C=C/C3[C@@H]2O[C@]12C (stereo not given in full) | 1.05 | -0.501 (inactive) | -0.36 (inactive) | -0.441 (inactive) | 1.7 | -0.269 (inactive) | -0.0666 | 0.79 | 0.977 | -0.135 | 1.26 | -0.297 | -0.684 | 0.437 (inactive) | 1.38 | 0.769 | -0.0947 | 0.895 | 0.272 | 0.87
8 | CCCCN1CC=CC23O[C@@H]4/C=C\CCCOC(=O)C4[C@H]2C(=O)N(CCCCCCO)[C@@H]3C1=O (stereo not given in full) | 0.988 | -0.917 (inactive) | -0.818 (inactive) | -0.771 (inactive) | 3.56 | 1.79 (inactive) | -0.19 | -0.676 | -0.0185 | -0.262 | 0.502 | -0.196 | 0.663 | -1.09 (inactive) | -0.764 | -0.755 | -1.08 | -0.451 | -1.75 | 0.627
9 | O=C(c1ccccc1)N1Cc2ccccc2C[C@@]2(N=C(c3ccc(OCCCO)cc3)O[C@H]2c2ccccc2)C1=O | 1.54 | -0.68 (inactive) | -10.3 (active) | 5.51 (inactive) | 2.81 | -0.231 (inactive) | -0.0982 | 1.73 | 1.09 | 0.024 | 1.26 | -0.114 | -0.0152 | -0.847 (inactive) | 1.38 | 1.3 | 0.699 | 0.963 | 0.777 | -0.395
10 | C=CCC(OC(C)=O)[C@@H]1[C@@H](N(Cc2cccc3ccccc23)C(=O)c2ccc(C)cc2)c2cc(OCCCO)ccc2N1C(=O)Cc1ccc2ccccc2c1 (stereo not given in full) | -0.52 | -1.8 (inactive) | -0.825 (inactive) | -0.614 (inactive) | 0.318 | 1.17 (inactive) | -0.113 | -0.206 | 0.141 | -0.184 | -0.542 | 0.0891 | 0.135 | -1.86 (inactive) | -0.123 | -0.0662 | 0.13 | -0.345 | 0.248 | 1.34
